Hit rate of the full screen: of about 5,500 compounds, about 2,000 (36%) were called active. Not shown: some 18% with an inconclusive outcome. Some of the results follow. Values without a mark were called inactive. Rule as the data show it: active = normalized growth mostly below about 0.91 (no sharp cut-off); inconclusive = no clear call, values can overlap the other calls; inactive = mostly above about 0.92.
Assay: chemical genetic growth profiling, strain panel (AID 1159580);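 also: tested at 20 µM; growth read once vehicle control cultures reached saturation at 30 °C; 1 = growth at the plate median or of vehicle wells; lower values mean less growth of the strain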
Conditions: S. cerevisiae deletion strains, growth OD

Work on `COc1ccccc1N1CCN(C(=O)C(C)Nc2ccccn2)CC1` (stereo unspecified) yielded a normalized growth (locus YAL013W, strain DEP1, active compounds read low) of 0.994, a normalized growth (locus YBR229C, strain ROT2, active compounds read low) of 1 and a normalized growth (locus YDL101C, strain DUN1, active compounds read low) of 0.985. For the same molecule, the normalized growth (locus YDR150W, strain NUM1, active compounds read low) was 0.986, the normalized growth (locus YEL061C, strain CIN8, active compounds read low) was 1.01 and the normalized growth (locus YGR078C, strain PAC10, active compounds read low) was 0.986. For the same molecule, the normalized growth (locus YHR030C, strain SLT2, active compounds read low) was 0.952, the normalized growth (locus YHR087W, strain rtc3, active compounds read low) was 1.01 and the normalized growth (locus YJL187C, strain SWE1, active compounds read low) was 0.994. The normalized growth (locus YJR043C, strain POL32, active compounds read low) was 1, the normalized growth (locus YJR075W, strain HOC1, active compounds read low) was 1.02 and the normalized growth (locus YLR039C, strain RIC1, active compounds read low) was 0.997. It also gave a normalized growth (locus YLR058C, strain SHM2 (second series), active compounds read low) of 0.996, a normalized growth (locus YLR085C, strain ARP6, active compounds read low) of 1.04 and a normalized growth (locus YLR262C, strain YPT6, active compounds read low) of 0.996. It also gave a normalized growth (locus YML094W, strain GIM5, active compounds read low) of 0.984, a normalized growth (locus YMR219W, strain ESC1, active compounds read low) of 0.999 and a normalized growth (locus YMR263W, strain SAP30, active compounds read low) of 1.04. The normalized growth (locus YMR307W, strain GAS1, active compounds read low) was 1.09, the normalized growth (locus YNL153C, strain GIM3, active compounds read low) was 1.02 and the normalized growth (locus YNL298W, strain CLA4 (second series), active compounds read low) was 0.997. The normalized growth (locus YNL322C, strain KRE1, active compounds read low) was 0.999, the normalized growth (locus YNR030W, strain Alg12, active compounds read low) was 1 and the normalized growth (locus YPL055C, strain LGE1, active compounds read low) was 1.01. The normalized growth (locus YPL241C, strain CIN2, active compounds read low) was 1.24 [resistant] (active) and the normalized growth (locus YPR135W, strain CTF4, active compounds read low) was 1.
